Compounds with a hit are over-represented: about 2% of the library has one in this group of screens.
Mcl1-Bid inh – disrupts binding of human Mcl-1 to Bid peptide; Q07820; inhibition, % at 21.7 µM; TR-FRET Mcl-1/Bid-Dy647 peptide binding, 1536-well; AID 1021; actives 0.97% (n = 220,000);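 active = compounds that cut the binding signal by more than half at the single screening dose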;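 note: His-tagged Mcl-1 with europium anti-His antibody binding Bid BH3 peptide; 0% = Mcl-1 plus peptide wells and 100% = peptide-only wells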
Target sequence (Q07820 whole entry, looked up): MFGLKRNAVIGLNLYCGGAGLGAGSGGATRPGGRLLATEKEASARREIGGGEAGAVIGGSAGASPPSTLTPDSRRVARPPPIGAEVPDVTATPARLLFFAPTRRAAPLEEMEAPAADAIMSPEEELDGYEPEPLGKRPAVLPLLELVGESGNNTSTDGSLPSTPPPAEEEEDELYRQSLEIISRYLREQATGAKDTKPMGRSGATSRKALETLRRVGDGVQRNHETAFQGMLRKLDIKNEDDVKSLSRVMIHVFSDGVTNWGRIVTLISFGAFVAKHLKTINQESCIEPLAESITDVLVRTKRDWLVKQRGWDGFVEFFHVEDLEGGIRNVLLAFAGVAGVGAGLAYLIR
Mcl1-Noxa inh – Mcl-1/Noxa interaction inhibition; Q07820; TR-FRET Mcl-1/Noxa peptide binding, 2 h; inhibition, % at 21.7 µM; actives 1.5% (n = 220,000); AID 1022;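 active = compounds that cut the protein-peptide binding signal by more than 50% relative to plate controls in a single-dose test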;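 note: His-tagged Mcl-1 with rhodamine Noxa BH3 peptide and terbium anti-His antibody; 0% = Mcl-1 plus Noxa peptide wells and 100% = peptide-only wells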
MCL1-BIM inh – inhibitors of human MCL1 binding to BIM-BH3 peptide; Q07820; GST-MCL1 / FITC-Bim-BH3 fluorescence polarization; actives 0.68% (n = 320,000); inhibition, % at 10.9 µM;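 active = inhibition above the mean inhibition of all tested compounds plus 3 SD, set per campaign, cut at about 40% in these data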;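 note: 0% = DMSO wells and 100% = unlabeled Bim-BH3 peptide control; higher means more loss of mP so more displacement of Bim peptide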
Bim-Mcl-1 – disrupts Bim peptide binding to human Mcl-1 | Q07820 | Bead-based flow cytometry, Bim peptide-Mcl-1 binding | inhibition, % at 10 µM | actives 0.1% (n = 190,000) | AID 1009; in the data active = inhibition above about 40%;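 note: 0% = no compound tracer wells and 100% = peptide blocker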
* hit, by the source's call; . = no result shown.

SMILES	Mcl1-Bid inh	Mcl1-Noxa inh	MCL1-BIM inh	Bim-Mcl-1
Cc1ccc(C)c(N2C(=N)S/C(=C\c3ccc(-c4ccccc4C(=O)O)o3)C2=O)c1	-27	9	6	2
Cc1ccc(Cl)cc1N1CCN(C(=O)CSc2ccsc2[N+](=O)[O-])CC1	-16	55*	11	-8
Cn1cc(CN2C[C@H]3CC[C@H]2C3)c(-c2ccccc2F)n1	-20	9	3	0
O=C1COc2ccc(C(=O)COC(=O)Cc3ccc(F)cc3)cc2N1	.	.	2	.
CCN1CCN(CC(=O)Nc2cc3c(cc2C(C)=O)OCO3)CC1	58*	21	8	2
CC(=O)OCCn1c2nc(=O)[nH]c(=O)c-2nc2cc(C)c(C)cc21	96*	14	.	.
Cc1sc2nc(SCC(=O)NCc3ccco3)n(C)c(=O)c2c1C	-10	14	4	0
CCCN1CCC(NC(=O)C2CC=CCC2C(=O)O)CC1 (stereo unspecified)	.	.	1	.
COc1ccc(CN2CCC(Oc3ccc(C(=O)N4CCCC4)cc3)CC2)c(F)c1	.	.	-8	.
O=C(N/N=C/c1cc2cc3c(cc2nc1Cl)OCCO3)c1ccccc1O	60*	71*	-6	-51
NC(=O)c1cc(N2C(=O)C=CC2=O)ccc1Cl	-54	68*	17	0
O=C(Cc1ccc(Cl)cc1)Nc1ncc([N+](=O)[O-])s1	-16	27	.	-3
O=C1CC(=O)c2c1cccc2[N+](=O)[O-]	12	101*	.	.
CC(C)n1c(SCC(=O)Nc2ccc3c(c2)OCO3)nc2c1c(=O)n(C)c(=O)n2C	72*	0	3	1
O=S(=O)(Nc1ccc2c(c1)OCCO2)c1cccc2nsnc12	61*	26	0	-1
Cc1c([N+](=O)[O-])c(C(=O)Nc2ccc3c(c2)OCCO3)nn1C	73*	0	7	0
CC(=O)Nc1ccc(NC(=O)c2cc(=O)c3cc(C)cc(C)c3o2)cc1	.	.	3	.
Cc1ncc(CO)c(/C=N/NC(=S)Nc2ccc(Cl)c(Cl)c2)c1O	-61	71*	-17	-1
N#C/C(=C\Nc1ccc2cn[nH]c2c1)c1nc(-c2ccc(Cl)cc2)cs1	58*	53*	-15	1
COCCn1c(=S)[nH]c2sc3c(c2c1=O)CCC(C)C3 (stereo unspecified)	.	.	4	.
O=C(NC1CCCCC1)c1sc(=S)n2c1[nH]c(=O)c1ccccc12	30	76*	18	-1
O=c1cc2c(=O)oc3cc(O)c(O)oc3c2c(O)c1O	-158	89*	.	.
Cc1ccc(NC(=O)CN2C(=O)S/C(=C/c3ccc(-c4cccc(C(=O)O)c4)o3)C2=O)cc1	-31	83*	.	2
Cc1cc(N=Nc2ccc(C)c(N=Nc3cc(C)c(N)cc3N)c2)c(N)cc1N	-135	60*	21	.
CCN1/C(=C/C=C/C=C/C=C/c2sc3ccccc3[n+]2CC)Sc2ccccc21	.	.	8	.
SMILES	Mcl1-Bid inh	Mcl1-Noxa inh	MCL1-BIM inh	Bim-Mcl-1
CCSc1nc2ccccc2n1C(=O)/C=C\c1ccc(OC)c(OC)c1	-25	62*	1	-2
O=C(CSc1nnc(SCc2cccc3ccccc23)s1)N=Nc1c(O)[nH]c2ccccc12	79*	60*	-10	-12
c1ccc2c(c1)Nc1cc3ccccc3cc1S2	-10	9	12	.
FC(F)Oc1ccc(NC(=S)NNc2ccnc3cc(Cl)ccc23)cc1	-29	26	4	-1
CCOc1ccc2nc(C)cc(Nc3ccc(N4CCOCC4)cc3)c2c1	-5	62*	-4	-2
O=C(Cn1cnc2ccccc2c1=O)Nc1ccc(S(=O)(=O)N2CCOCC2)cc1	-17	11	5	-2
O=C1CN(C(=O)CCN2CCOCC2)C(c2ccccc2)c2cc(Br)ccc2N1 (stereo unspecified)	-25	15	1	44*
O=C(CCN1C(=O)/C(=C/c2ccc(Cl)cc2)SC1=S)Nc1cccc(C(=O)O)c1	.	.	1	.
Cc1cc(/C=C2\C(=N)N3N=C(c4ccco4)SC3=NC2=O)c(C)n1Cc1ccccc1	-54	63*	2	.
COCC(=O)Oc1c(Sc2ccccc2[N+](=O)[O-])c(C)nn1C(C)(C)C	-6	27	7	1
O=C(NCc1cccnc1)c1ccc(NC(=O)c2ccc([N+](=O)[O-])cc2)cc1	.	.	6	.
O=C(NC(=S)N1CCCc2ccccc21)c1ccccc1	-46	.	7	0
O=C(COC(=O)c1c2c(nc3ccccc13)CCN(Cc1ccccc1)C2)Nc1c(F)cccc1F	10	-2	41*	-3
CN(C)C(=O)c1ccc(Oc2ccc(C(=O)N(C)C)cc2)cc1	-5	4	-1	1
Cc1ccc(NC(=S)N(CCC(C)C)C(C)c2ccncc2)c(Cl)c1 (stereo unspecified)	-110	18	14	.
Nc1ccc2nc(-c3ccc(Cl)cc3)[nH]c2c1	-78	85*	0	0
CC(=O)c1cccc(NC(=O)CSc2ccc(-c3ccco3)nn2)c1	.	.	10	.
CCOc1cc(/C=C2\SC(=S)N(C(C(=O)O)c3ccccc3)C2=O)ccc1O (stereo unspecified)	51*	51*	-22	.
CCOc1ccc(NC(=O)CN(C)C(=O)c2ccccc2CCc2ccccc2)cc1OCC	.	.	-1	.
CCC(=O)NC(c1cccs1)c1ccc2cccnc2c1O (stereo unspecified)	-46	-21	7	-2
c1coc(-c2nc3c4c5c(sc4ncn3n2)CCCC5)c1	97*	11	7	-1
O=C(CCSCc1ccccc1Cl)NCc1ccco1	-23	12	3	1
CCSc1nc2ccccc2n1CC(N)=O	-11	12	3	-7
CC(=O)N/N=C/c1cc(C)n(-c2ccc(Br)cc2)c1C	-47	12	-2	0
C/C(=N\NC(=O)c1ccccc1C)c1cccnc1	.	.	3	.
SMILES	Mcl1-Bid inh	Mcl1-Noxa inh	MCL1-BIM inh	Bim-Mcl-1
COCCN1C=C2C(=O)C(C)(OC(=O)CCC(=O)OC)C(=O)C(Br)=C2C=C1c1ccc(OC)cc1 (stereo unspecified)	.	.	44*	.
CCC(C)(C)n1nnnc1C(c1cccc(C#N)c1)N1CCN(c2cccc(C)c2C)CC1 (stereo unspecified)	-11	70*	-4	-3
O=C(O)c1cccc2[nH]c(C(F)(F)F)nc12	18	8	5	-1
N=C(N)c1ccc(/C=C/c2ccc(C(=N)N)cc2O)cc1	-92	66*	3	.
O=C(NC1CC2CCCC(C1)N2Cc1cccs1)c1ccc([N+](=O)[O-])cc1 (stereo unspecified)	1	22	7	0
CCOc1cc(/C=N\Nc2nc(-c3ccc(C)cc3)c(NC(C)=O)s2)ccc1O	-6	67*	9	.
O=S(=O)(c1ccc(NC(=S)N/N=C/c2ccc(O)c(O)c2)cc1)N1CCOCC1	-59	36	14	.
Cc1cc(Nc2ccc([N+](=O)[O-])cc2)c2ccccc2n1	.	.	-4	.

Assay outcomes (PubChem)
